About 750 (0.21%) of roughly 360,000 compounds were called active. Inconclusive results (about 2%) are left out. Calls follow the shape of the dose curve; as a rule, active = well fitted falling curve with a large enough effect; inconclusive = small, poorly fitted or top-dose-only effect; inactive = no such curve, though single readings can be large or run the other way. The list comes from a sample in which actives are over-represented; it also holds similar structures and randomly drawn compounds. Entries that show only a call come without a potency.
test: qHTS Assay for Inhibitors of the HIV-1 protein Vpr; also: nearly all actives have a fitted effect of over 50% in size; details: S. pombe RE007 Vpr strain, BacTiter-Glo ATP luminescence, 24 h; series mostly up to 92.2 µM
Source text: Human immunodeficiency virus type 1 (HIV-1), the causative agent of AIDS, contains a protein called viral protein R (Vpr) that plays an important role in the viral life cycle and the pathogenesis of HIV-1.
These Vpr specific activities include cytoplasmic-nuclear shuttling, induction of cell cycle G2 arrest and cell killing. The cytoplasmic-nuclear shuttling is believed to participate in nuclear transport of the proviral integration complex (PIC). The cell cycle G2 arrest induced by Vpr is thought to suppress human immune functions by preventing T cell clonal expansion and to provide an optimized cellular environment for maximal levels of viral replication. In addition, Vpr induces apoptosis, which may contribute to the depletion of CD4 T cells in HIV-infected patients. Since the Vpr-specific activities have been linked to such clinical manifestation of AIDS as activation of viral replication, suppression of host immune responses and depletion of CD4+ T-lymphocytes, identification of new molecular probes that can inhibit the Vpr activities could potentially provide a new approach to reduce Vpr-mediated detrimental effects in HIV-infected patients, and thus prolong patient's lives. Currently, there are no anti-Vpr drugs.
A fission yeast (Schizosaccharomyces pombe) model system for the Vpr studies has been developed which measures HIV-1 Vpr-induced cell death. This assay will be used for to screen the NIH Molecular Libraries Small Molecule Repository (MLSMR) identify small molecule HIV-1 Vpr inhibitors.
NIH Chemical Genomics Center [NCGC]
NIH Molecular Libraries Probe Centers Network [MLPCN]
Assay Submitter (PI): Richard Zhao, University of Maryland
The fission yeast RE007 strain was used, which carries a single integrated copy of HIV-1 vpr gene in the yeast chromosome. The starting culture was frozen stock 100ul of yeast RE007 in 150ml of *PMG+AL medium, Incubation in 30 degree plus 99% humidity for 18 hours. Next day dispensed 2.5ul of PMG+AL medium in each well to 1536 well white solid plate, then 23nL compound were delivered to each well using a pin tool. Check OD for overnight culture and add cell density at 0.01 for each well, incubation in 30 degree plus 99% humidity for 24 hours. After add 5 ul of *BacTiter/Glo detect reagent to each well at room temperature for 5 minutes then to red out results with Viewlux CCD camera.
Potency is read from the fitted curve at half-maximal effect.

Structure (SMILES)	Potency	activity change, negative = less growth
CC1Cc2ccccc2N1C(=O)c1cc2sccc2n1Cc1ccccc1 (centres undefined)	inactive	–
CCCCc1c(O)nc2n(c1=O)CCS2	inactive	–
CCn1cc(C(=O)N[C@@H](C)C(=O)NCCO)c(=O)c2cc3c(cc21)OCO3	inactive	–
CN(C)c1cccc(NC(=O)c2ccc(-c3ccc(F)c(F)c3)c3ccoc23)c1	–	5.61% [at 18.4 µM] (inactive)
CCOc1ncccc1C(=O)Nc1ccc2c(c1)OCCO2	inactive	–
CN1CCN(C(=O)c2ccccc2NC(=O)COc2ccccc2Cl)CC1	inactive	–
CCn1ncc(C2=NOC(C(=O)N3CCN(c4ccccc4)CC3)C2)c1C (centres undefined)	inactive	–
COP1(=O)C[C@@H](O)[C@@H](O)[C@@H](COCc2ccccc2)O1 (some centres undefined)	inactive	–
CC(C)NC(=O)CSc1ccccc1C(=O)NCc1ccc2c(c1)OCO2	inactive	–
CCCCCCCCc1c(O)nc(-n2[nH]c(C)c(CCO)c2=O)[nH]c1=O	inactive	–
Cc1cccc(N2CCN(Cc3nc(C4CC4)no3)CC2)n1	inactive	–
Cc1c(C(=O)OCC(=O)N(CCC#N)c2ccccc2)oc2c1ccc1ccccc12	inactive	–
O=C(Nc1nnc(C2COc3ccccc3O2)o1)c1ccc(F)cc1 (centres undefined)	inactive	–
Cc1ccc(S(=O)(=O)N(c2cccc(C)c2)C2CCS(=O)(=O)C2)cc1 (centres undefined)	inactive	–
NNC(=O)C1CCCn2c1nc1sc3c(c1c2=O)CCCC3 (centres undefined)	inactive	–
Cc1ccccc1OCC(=O)NCC(=O)OCC(=O)c1ccc2ccccc2c1	inactive	–
O=C1COc2ccc(C(=O)COC(=O)CCOc3ccccc3)cc2N1	inactive	–
CN(C)CC1Oc2ccccc2OC1(O)c1ccccc1 (centres undefined)	10 µM (active)	–
Cc1cccc(NS(=O)(=O)c2ccc(-c3cnc(C4CC4)o3)cc2)c1	inactive	–
COC(=O)/C=C\C(=O)Nc1cccc([N+](=O)[O-])c1	7.94 µM (active)	–
Cc1cccc(C)c1NC(=O)Nc1ccccc1-n1ccnc1	inactive	–
Cc1cccc(C(=O)OCC(=O)NCC(C)C)c1O	inactive	–
Cc1ccc(-c2nn(-c3ccc(F)cc3)cc2C(=O)NCC(c2cccs2)N2CCOCC2)cc1 (centres undefined)	inactive	–
COc1ccc(NC(=O)c2cccc(Cl)c2)c[n+]1[O-]	inactive	–
COc1ccc(C(CNC(=O)c2cc(S(=O)(=O)Nc3cccc(C)c3)ccc2C)N2CCCC2)cc1 (centres undefined)	inactive	–
Cc1cc(C)c2c(n1)sc1c(=O)n(-c3ccccc3)c(=O)[nH]c12	inactive	–
O=C(O)c1ccc(NN=CC2=C(N3CCOCC3)/C(=C/c3ccccc3)CC2)cc1	35.5 µM (active)	–
O=S(=O)(NCCS(=O)(=O)N1CCN(c2ccccc2)CC1)c1ccc(F)cc1	inactive	–
COc1ccc(C(=O)Nc2ccccc2C(=O)N/N=C/c2ccc(O)c(OC)c2)cc1	7.94 µM (active)	–

Source: PubChem BioAssay AID651644 (National Center for Advancing Translational Sciences (NCATS), 2012)
